# Measurements reported in the supplement of paper PMC4466140.
# B1: unnamed (peptide)
# chain: PPPPPPPPPPPLPQS
# Molecular target: ScBbc1
# Test: SPOT peptide array binding signal intensity (averaged, normalized) (arbitrary units (background-subtracted, floor 0; scale differs between SH3 domains)); higher = stronger binding of the SH3 domain to the peptide
# Outline: (§1)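 Peptides were synthetic 15-mers on cellulose membranes, with every cysteine replaced by serine. They were incubated overnight at 4°C with GST-SH3 domains from four yeast species at 10 μg/ml in TBS-based blocking buffer. Binding signal, the replicate-averaged normalized and background-subtracted spot intensity, is in arbitrary units that differ between domains.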
row,Binder,SPOT peptide array binding signal intensity
1,B1,1.25

# Molecular target: ScBem1-D1
# Test: as above
# Outline: as §1
row,Binder,SPOT peptide array binding signal intensity
1,B1,≤ 0

# Molecular target: ScBzz1-D1
# Test: as above
# Outline: as §1
row,Binder,SPOT peptide array binding signal intensity
1,B1,9

# Molecular target: ScBzz1-D2
# Test: as above
# Outline: as §1
row,Binder,SPOT peptide array binding signal intensity
1,B1,2

# Molecular target: ScCyk3
# Test: as above
# Outline: as §1
row,Binder,SPOT peptide array binding signal intensity
1,B1,≤ 0

# Molecular target: ScFus1
# Test: as above
# Outline: as §1
row,Binder,SPOT peptide array binding signal intensity
1,B1,1.5

# Molecular target: ScHof1
# Test: as above
# Outline: as §1
row,Binder,SPOT peptide array binding signal intensity
1,B1,20

# Molecular target: ScHse1
# Test: as above
# Outline: as §1
row,Binder,SPOT peptide array binding signal intensity
1,B1,≤ 0

# Molecular target: ScLsb1
# Test: as above
# Outline: as §1
row,Binder,SPOT peptide array binding signal intensity
1,B1,≤ 0

# Molecular target: ScLsb2
# Test: as above
# Outline: as §1
row,Binder,SPOT peptide array binding signal intensity
1,B1,≤ 0

# Molecular target: ScLsb3
# Test: as above
# Outline: as §1
row,Binder,SPOT peptide array binding signal intensity
1,B1,42.5

# Molecular target: ScLsb4
# Test: as above
# Outline: as §1
row,Binder,SPOT peptide array binding signal intensity
1,B1,7

# Molecular target: ScMyo3
# Test: as above
# Outline: as §1
row,Binder,SPOT peptide array binding signal intensity
1,B1,1490

# Molecular target: ScMyo5
# Test: as above
# Outline: as §1
row,Binder,SPOT peptide array binding signal intensity
1,B1,1040

# Molecular target: ScNbp2
# Test: as above
# Outline: as §1
row,Binder,SPOT peptide array binding signal intensity
1,B1,≤ 0

# Molecular target: ScPex13
# Test: as above
# Outline: as §1
row,Binder,SPOT peptide array binding signal intensity
1,B1,51.5

# Molecular target: ScRvs167
# Test: as above
# Outline: as §1
row,Binder,SPOT peptide array binding signal intensity
1,B1,≤ 0

# Molecular target: ScSho1
# Test: as above
# Outline: as §1
row,Binder,SPOT peptide array binding signal intensity
1,B1,≤ 0

# Molecular target: ScSla1-D1-D2
# Test: as above
# Outline: as §1
row,Binder,SPOT peptide array binding signal intensity
1,B1,≤ 0

# Molecular target: ScSla1-D3
# Test: as above
# Outline: as §1
row,Binder,SPOT peptide array binding signal intensity
1,B1,0.75

# Molecular target: SpAbp1-D1
# Test: as above
# Outline: as §1
row,Binder,SPOT peptide array binding signal intensity
1,B1,12.5

# Molecular target: SpBbc1
# Test: as above
# Outline: as §1
row,Binder,SPOT peptide array binding signal intensity
1,B1,0.5

# Molecular target: SpBzz1-D1
# Test: as above
# Outline: as §1
row,Binder,SPOT peptide array binding signal intensity
1,B1,2670

# Molecular target: SpBzz1-D2
# Test: as above
# Outline: as §1
row,Binder,SPOT peptide array binding signal intensity
1,B1,31.2

# Molecular target: SpCyk3
# Test: as above
# Outline: as §1
row,Binder,SPOT peptide array binding signal intensity
1,B1,1

# Molecular target: SpHof1
# Test: as above
# Outline: as §1
row,Binder,SPOT peptide array binding signal intensity
1,B1,≤ 0

# Molecular target: SpHof1-2
# Test: as above
# Outline: as §1
row,Binder,SPOT peptide array binding signal intensity
1,B1,≤ 0

# Molecular target: SpHof1-3
# Test: as above
# Outline: as §1
row,Binder,SPOT peptide array binding signal intensity
1,B1,≤ 0

# Molecular target: SpHse1
# Test: as above
# Outline: as §1
row,Binder,SPOT peptide array binding signal intensity
1,B1,21

# Molecular target: SpLsb1
# Test: as above
# Outline: as §1
row,Binder,SPOT peptide array binding signal intensity
1,B1,4.5

# Molecular target: SpLsb4
# Test: as above
# Outline: as §1
row,Binder,SPOT peptide array binding signal intensity
1,B1,31

# Molecular target: SpMyo1
# Test: as above
# Outline: as §1
row,Binder,SPOT peptide array binding signal intensity
1,B1,1470

# Molecular target: SpNbp2
# Test: as above
# Outline: as §1
row,Binder,SPOT peptide array binding signal intensity
1,B1,2

# Molecular target: SpPex13
# Test: as above
# Outline: as §1
row,Binder,SPOT peptide array binding signal intensity
1,B1,≤ 0

# Molecular target: SpRvs167
# Test: as above
# Outline: as §1
row,Binder,SPOT peptide array binding signal intensity
1,B1,124

# Molecular target: SpSla1-D1-D2
# Test: as above
# Outline: as §1
row,Binder,SPOT peptide array binding signal intensity
1,B1,1.5

# Molecular target: SpSla1-D3
# Test: as above
# Outline: as §1
row,Binder,SPOT peptide array binding signal intensity
1,B1,≤ 0
